Laboratory results taken from PubChem BioAssay (Tox21).
Inconclusive results are not listed. Active and inactive are the calls of the source. Calls come from the whole dose curve; as a rule, active = well fitted cell-killing curve with a large enough effect in the repeat runs; inconclusive = weak or mixed curves; inactive = no such curve, though single readings can be large or run the other way.

test: qHTS assay for identifying genotoxic compounds that show differential cytotoxicity against isogenic chicken DT40 cell lines with known DNA damage response pathways - Rad54/Ku70 mutant cell line (AID 743015); details: DT40 Rad54/Ku70 mutant viability, CellTiter-Glo, 40 h; series mostly up to 66.8 µM; activity change, negative = cytotoxicity: at the top concentration; note: nearly all actives have a fitted effect of over 60% in size
From the text: National Center for Advancing Translational Sciences [NCATS]
NIH Chemical Genomics Center [NCGC]
U.S. Environmental Protection Agency [EPA]
National Institutes of Environmental Health Sciences [NIEHS]
National Toxicology Program [NTP]
U.S. Food and Drug Administration [FDA]
DNA repair pathways play a critical role in cellular homeostasis by repairing DNA damage induced by endogenous processes and xenobiotics. Isogenic chicken DT40 cell lines deficient in different DNA repair pathways can be used to identify genotoxic compounds and aid in characterizing the nature of the DNA damage induced. Two DNA repair-deficient cell lines with disrupted genes, Rad54/Ku70 or Rev3, were used to screen the Tox21 10K compound library. Possible genotoxicity was based on the presence of a significant increase in cytotoxicity in one or more of the DNA repair-deficient cell lines compared to that observed in the parental DNA repair-proficient cell line. CellTiter Glo viability assay (Promega, Madison, WI) was used to measure cell viability in these cells after compound treatment. This assay includes the data from the Rad54/Ku70 mutant cell line.
Tox21 Assay Protocol Summary:
300 DT40 mutant cells in 5 uL/well were dispensed into white, solid-bottom 1536-well plates using a Multidrop Combi (ThermoFisher Scientific, Waltham, MA) dispenser. After the assay plates were incubated at 37 C/5% CO2 for approximately 0.5 hour, 23 nL of compounds dissolved in DMSO, positive controls or DMSO only was transferred into the assay plate by a pintool work station (Kalypsys, San Diego, CA). The assay plates were incubated at 37 C/5% CO2 for 40 hours. After 5 uL per well of CellTiter-Glo reagent was added into each well of the assay plates, the plates were incubated for 30 min at room temperature and the luminescence intensity of the plates was measured using a ViewLux (PerkinElmer, Shelton, CT) plate reader.
% is set by controls: 0 for no effect and ±100 for the full control effect; potency is the fitted concentration of half-maximal effect.

Row | Compound | activity change, negative = cytotoxicity | Potency
1 | CC(N)=S | 5.18% (inactive) | –
2 | [O]=[Cd] | – | inactive
3 | CCS(=O)(=O)CCSP(=O)(OC)OC | – | 48.6 µM (active)
4 | O=C(O)c1cccc(Cl)c1 | -0.0084% (inactive) | –
5 | Nc1cc2c3c(c1)C(c1ccccc1)=N[C@@H](NC(=O)c1cccnc1)C(=O)N3CC2 | -28.8% (inactive) | –
6 | CCCCP(CCCC)CCCC | 9.52% (inactive) | –
7 | CC1(C)C(=O)NC(=O)NC1=O | -20.8% (inactive) | –
8 | C=C(C)CN(CC)c1c([N+](=O)[O-])cc(C(F)(F)F)cc1[N+](=O)[O-] | -40.6% (inactive) | –
9 | COc1cccc2c1cc([N+](=O)[O-])c1c(C(=O)O)cc3c(c12)OCO3 | – | 0.193 µM (active)
10 | CNC(=O)Oc1cccc(C(C)C)c1 | -13.4% (inactive) | –
11 | CCS(=O)(=O)C(C)(C)S(=O)(=O)CC | 10.5% (inactive) | –
12 | CC(Oc1ccc(Oc2ncc(C(F)(F)F)cc2Cl)cc1)C(=O)O (stereo not given) | – | 61.1 µM (active)
13 | COC(=O)c1ccccc1S(=O)(=O)NC(=O)N(C)c1nc(C)nc(OC)n1 | 10.6% [at 95.1 µM] (inactive) | –
14 | CN(C)CCc1ccc(O)cc1 | 0% (inactive) | –
15 | NC1=NC(=O)C(c2ccccc2)O1 (stereo not given) | 3.37% (inactive) | –
16 | OC(c1ccc(F)cc1)(c1cncnc1)c1ccccc1Cl (stereo not given) | – | 61.1 µM (active)
17 | CC(=O)Nc1cc([As](=O)(O)O)ccc1O | -5.54% (inactive) | –
18 | CS(=O)(=O)c1cc(C(F)(F)F)ccc1C(=O)c1cnoc1C1CC1 | -11.8% (inactive) | –
19 | NC(=S)C(N)=S | -1.89% (inactive) | –
20 | Cc1coc2c1CCC(C)C2 (stereo not given) | 6.93% [at 95.1 µM] (inactive) | –

Row | Compound | activity change, negative = cytotoxicity | Potency
21 | CC(COc1ccc(Oc2ccccc2)cc1)Oc1ccccn1 (stereo not given) | – | 61.1 µM (active)
22 | CN1CCN(C(=O)O[C@H]2c3nccnc3C(=O)N2c2ccc(Cl)cn2)CC1 | 11.5% (inactive) | –
23 | C[C@]1(O)CC[C@H]2[C@@H]3CCC4=CC(=O)CC[C@]4(C)[C@@]3(F)[C@@H](O)C[C@@]21C | – | inactive
24 | COC(=O)c1ccccc1S(=O)(=O)NC(=O)Nc1nc(C)cc(C)n1 | 1.36% (inactive) | –
25 | N#CC(CCc1ccc(Cl)cc1)(Cn1cncn1)c1ccccc1 (stereo not given) | – | 13.7 µM (active)
26 | O=C(Cc1ccccc1)OCc1ccccc1 | -14.7% [at 95.1 µM] (inactive) | –
27 | CC(CC(C#N)(c1ccccc1)c1ccccc1)N(C)C (stereo not given) | – | 48.3 µM (active)
28 | NC(=O)O | 3.98% (inactive) | –
29 | CN(N=O)C(N)=O | -7.98% (inactive) | –
30 | COC(=O)c1c(C(F)F)nc(C(F)(F)F)c(C2=NCCS2)c1CC(C)C | – | 61.1 µM (active)
31 | C(CCOCC1CO1)COCC1CO1 (stereo not given) | – | 15.1 µM (active)
32 | CCN(Cc1ccc(Cl)nc1)/C(=C/[N+](=O)[O-])NC | 4.18% (inactive) | –
33 | CCOC(=O)CP(=O)(OCC)OCC | 8.88% (inactive) | –
34 | C1CCC(C2CCCCC2)CC1 | – | 54.5 µM (active)
35 | COC(=O)C1=CCCN(C)C1 | 4.2% (inactive) | –
36 | CCCCOC(=O)[C@@H](C)Oc1ccc(Oc2ccc(C#N)cc2F)cc1 | – | 43 µM (active)
37 | CC(=O)CCc1ccc2c(c1)OCO2 | -2.32% (inactive) | –
38 | NC(=O)c1cc([N+](=O)[O-])cc([N+](=O)[O-])c1 | -10.7% (inactive) | –
39 | CCCCOC(=O)c1ccccc1C(=O)O | -1.67% (inactive) | –
40 | CC(C)[N+](=O)[O-] | 5.85% (inactive) | –
